The source of these data is PubChem BioAssay AID488969 (Vanderbilt High Throughput Screening Facility, 2010).

Molecules are shown by their SMILES. The full ranking holds about 110,000 compounds; the median of “z-score” is about -0.1, and the highest 2% start at about 2. Only a selection was taken, and the highest values are over-represented in it overall. Active and inactive are the calls of the source.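 Rule for the calls: active = z-score in the third read window above 3 or below -3; inactive = the rest.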

Metabotropic glutamate receptor 8 (Rattus norvegicus), sequence (P70579 whole entry, looked up): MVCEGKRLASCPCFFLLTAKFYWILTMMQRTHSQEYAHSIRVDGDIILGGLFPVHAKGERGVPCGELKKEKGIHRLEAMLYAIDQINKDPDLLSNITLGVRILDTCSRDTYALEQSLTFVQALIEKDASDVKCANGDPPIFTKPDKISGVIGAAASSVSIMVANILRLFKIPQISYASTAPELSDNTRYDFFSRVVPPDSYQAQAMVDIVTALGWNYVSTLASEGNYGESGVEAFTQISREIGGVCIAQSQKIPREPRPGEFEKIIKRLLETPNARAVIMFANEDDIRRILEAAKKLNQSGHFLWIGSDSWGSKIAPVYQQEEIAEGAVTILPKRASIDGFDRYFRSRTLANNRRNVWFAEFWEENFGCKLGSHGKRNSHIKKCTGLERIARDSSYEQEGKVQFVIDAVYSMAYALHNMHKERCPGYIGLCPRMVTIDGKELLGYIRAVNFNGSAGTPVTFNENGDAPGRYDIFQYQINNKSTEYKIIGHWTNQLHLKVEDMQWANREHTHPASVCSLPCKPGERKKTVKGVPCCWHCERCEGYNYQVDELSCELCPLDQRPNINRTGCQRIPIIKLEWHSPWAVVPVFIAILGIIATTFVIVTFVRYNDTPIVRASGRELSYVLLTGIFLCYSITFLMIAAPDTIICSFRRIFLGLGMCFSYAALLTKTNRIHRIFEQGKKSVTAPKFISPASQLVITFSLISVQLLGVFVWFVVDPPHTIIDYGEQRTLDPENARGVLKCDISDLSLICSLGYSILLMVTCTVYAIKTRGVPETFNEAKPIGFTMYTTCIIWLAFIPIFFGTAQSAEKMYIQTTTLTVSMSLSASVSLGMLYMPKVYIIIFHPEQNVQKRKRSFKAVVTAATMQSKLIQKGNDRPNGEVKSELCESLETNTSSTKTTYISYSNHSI

The assay concerns the target Metabotropic glutamate receptor 8 (Rattus norvegicus) (UniProt P70579). The assay is described as follows: rat mGluR8 modulators via GIRK flux, primary screen, cell-based, thallium flux, HTS (AID 488969). The settings on record: HEK293 rat mGluR8, GIRK (G protein-gated inwardly rectifying potassium channel) thallium flux, FluoZin2; at 10 µM; stronger effect = higher value; submaximal glutamate (EC20) added with thallium.
With `CSc1nnc(CSc2cc(C)nc(N(C)C)n2)o1`, the z-score is -0.325. As for `COc1ccccc1NC(=S)NNC(=S)Nc1ccc(OC(F)F)cc1`, the z-score was -0.345.

Regarding `CCOc1ccc(C(CC(=O)O)NC(=O)c2sc3ccccc3c2Cl)cc1` (stereo not drawn), the z-score was found to be -0.958. Turning to `C=CCn1c(N)c(C(=O)NCC2CCCO2)sc1=S` (stereo not drawn), the z-score is 0.129.

For the compound `Clc1cccc2c1Sc1ccccc1CC2N1CCNCC1` (stereo not drawn), the z-score is 0.386.

For `CC(C)Oc1cc(NC(=O)CS(=O)CC(=O)Nc2cccc(C(F)(F)F)c2)c(Cl)cc1Cl` (stereo not drawn), the z-score was 2.75. `Cc1n[nH]c(C)c1SCC(=O)Nc1ccc(F)cc1` yielded a z-score of 0.159. The result for `CCCCOc1nc(N)nc(-c2ccccc2)n1` reads -0.634. The result for `CCN(CC)S(=O)(=O)c1cc(NC(=O)COC(=O)c2sc3ccccc3c2Cl)ccc1C` reads -0.0136; that for `CSc1nc(N2CCOCC2)c2c(c1C#N)CC(C)(C)OC2`, 2.16. The compound `COC(=O)c1sccc1NC(=O)CSc1cccc(Cl)c1Cl` had a z-score of -0.0544. `CC1CN(C(=O)/C=C/c2cccc([N+](=O)[O-])c2)CC(C)O1` (stereo not drawn): the z-score is -0.164.

For the compound `COc1ccc(NC(=O)c2ocnc2C)cc1OC`, the z-score is -0.369. `CC(=O)Nc1c(-c2ccccc2)nc2ncccn12` yielded a z-score of 2.69. The result for `CCOC(=O)C=Nc1c(N)n(C)c(=O)n(C)c1=O` reads 2.44; that for `C/C(=N\NC(=S)Nc1ccc(F)cc1)C1CC1`, -0.155. `Cc1cc(C)nc(-n2nc(C)cc2NC(=O)CNC(C)c2ccccc2)n1` (stereo not drawn): the z-score was 0.124. For `CCOc1ccccc1N1CCN(C(=O)c2ccccc2)CC1` the value was -1.51; for `CC(C)Oc1cc(NC(=O)CSCC(=O)Nc2cccc(C(F)(F)F)c2)c(Cl)cc1Cl`, -0.183; for `C/C(=N\NC(=S)NCCc1ccccc1)c1ccc(C)cc1`, 1.67. Consider `COc1cccc(-c2noc(C3CCCN(S(=O)(=O)c4cccc(Cl)c4C)C3)n2)c1` (stereo not drawn), for which the z-score turned out to be 0.354. For `O=C(CCc1ccccc1)Nc1nnc(-c2ccc3c(c2)CCCC3)o1` the value was -0.145. The result for `CCOC(=O)N1CCN(CC(=O)N2c3ccccc3CC2C)CC1` (stereo not drawn) reads -0.746; that for `Cc1nc2ccccc2n1CCc1nc2c3ccccc3nc(=S)n2[nH]1`, -0.257. For the compound `CC(C)(C)NC(=O)/C(=C/c1ccco1)c1ccccc1`, the z-score was -0.0597. `CC1Oc2ccccc2N(CC(=O)NCCc2ccccc2)C1=O` (stereo not drawn) displayed a z-score of 2.08.

In turn, `CC(C)Sc1nc(C(F)(F)F)cc(=O)n1-c1ccccc1` registered a z-score of 0.426. For the compound `Cc1ccc(Nc2nc(Oc3ccc(=O)[nH]n3)nc(N(C)C)n2)cc1`, the z-score is -0.00557. As for `CC(=O)Nc1nnc(C)s1`, the z-score was 3.66 (active). Consider `CCc1ccc2c(c1)/C(=C/C(=O)c1cccs1)C(=O)N2`, for which the z-score was -0.314. For `Cc1ccc(S(=O)(=O)CC(=O)c2ccc(C)c([N+](=O)[O-])c2)cc1` the value was -0.799; for `O=C(Cc1c(F)cccc1Cl)c1ccc(O)cc1O`, 0.0496; for `O=C(NCCc1c[nH]c2ccccc12)c1cc2sccc2n1Cc1ccccc1`, -0.216. Turning to `O=C(Cc1cccs1)Nc1nnc(CCc2ccccc2)s1`, the z-score was 0.238. Turning to `Cc1ccc(S(=O)(=O)N(C)CCCC(=O)Nc2cccc3ccccc23)cc1`, the z-score is -0.456. As to `CCN1C(=O)CC(N2CCN(c3ccc(C(=O)c4ccccc4)cc3)CC2)C1=O` (stereo not drawn), the z-score was -0.153. The result for `Cc1noc2c1C(c1ccc(N(C)C)cc1)C1=C(CC(C)(C)CC1=O)N2` (stereo not drawn) reads -0.142; that for `CC(C)[C@H](NC(=O)c1ccccc1)C(=O)N1CCc2ccccc21`, -0.0295; that for `S=C(NCc1ccco1)N/N=C/c1ccccc1Cl`, 2.22. On to `Cc1nc2ccc(NC3=NCCCCC3)cc2s1`, for which the z-score is 0.806. In turn, `COc1ccccc1N1C(=O)C2ON(c3ccccc3)C(c3ccc(N(C)C)cc3)C2C1=O` (stereo not drawn) returned a z-score of 0.0686. The result for `COc1ccccc1OCC(=O)Nc1oc(-c2ccccc2)c(-c2ccccc2)c1C#N` reads 2.87.

As to `COc1ccc(C(=O)NC2CCCCCC2)cc1S(=O)(=O)N1CCCc2ccccc21`, the z-score is -0.00531. As to `CCOC(=O)N1CCC(N2C(=O)c3ccccc3C2Nc2ccccc2C)CC1` (stereo not drawn), the z-score came to 2.74. For `O=C(Nc1ccc(NC(=S)NC(=O)c2cccs2)cc1)c1ccccc1` the value was -0.193; for `N#Cc1nc(Cc2ccccc2)oc1N1CCN(c2cccc(Cl)c2)CC1`, 0.287; for `Cc1ccc2c(c1)CCCN2C(=O)c1ccncc1`, 0.255. The result for `Cc1cccc(C)c1-n1c(C)cc(/C=N/NC(=O)c2ccncc2)c1C` reads 0.0638; that for `CC1CCCN(C(=O)CSc2nnc3n(C4CCCC4)c(=O)c4ccccc4n23)C1` (stereo not drawn), -0.217. On to `Cc1cccc(C(=O)N2CCN(Cc3ccc4c(c3)OCO4)CC2)c1`, for which the z-score was -0.0762. `Nn1c(SCC(=O)Nc2ccc3c(c2)OCO3)nnc1-c1ccc(Cl)cc1`: the z-score was -0.179. Consider `Cc1ccc(-c2nnc3c4ccccc4c(C)nn23)cc1S(=O)(=O)N1CCN(C)CC1`, for which the z-score is -0.999. Take `Cc1cccc(NC(=S)N2CCC(C(=O)c3ccc(F)cc3)CC2)c1C`: the z-score is 5.76 (active). With `O=C(c1ccc(Cn2c(=O)[nH]c3ccccc3c2=O)cc1)N1CCN(c2ccc(Cl)cc2)CC1`, the z-score is -0.127. Compound `CCOC(=O)CSc1n[nH]c(NC(=O)c2cccc(C)c2)n1` came in with a z-score of 2.67. `COCCn1c(SCC(=O)NCc2ccco2)nc2cccnc21` had a z-score of 0.0661. In the case of `CCC/C(=N/NC(=O)c1csc(C)c1C)c1ccc(Cl)s1`, the z-score is 5.92 (active). Turning to `O=C1C2C3C=CC(CC3)C2C(=O)N1/N=C/c1ccccc1O` (stereo not drawn), the z-score was -0.187.

Regarding `CC1(C)CC(=O)C2=C(C1)OC(N)=C(C#N)C2c1cn(-c2ccccc2)nc1-c1ccc(F)cc1` (stereo not drawn), the z-score is -0.436.

`Cc1cccc(-n2c(-c3csc(C)c3C)n[nH]c2=S)c1` returned a z-score of 0.00757. With `COc1ccc(OC(=O)c2cc3ccccc3o2)cc1`, the z-score is 0.125. Regarding `CC1CCCCC1n1c(=S)[nH]c2ccccc2c1=O` (stereo not drawn), the z-score was 16.2 (active).

With `CCOC(=O)C1=C(Nc2ccccc2)CC(C)(O)C(C(=O)OCC)C1c1ccc(Cl)cc1` (stereo not drawn), the z-score came out at -0.445. For `O=C(CSc1nc2ccccc2n1CC(=O)N1CCOCC1)N1CCCC1` the value was 0.588; for `Cc1cc2ccccc2c(=O)n1CC(=O)NCC1COc2ccccc2O1` (stereo not drawn), 0.0188; for `CCOC(=O)c1sc2ncnc(NCc3ccco3)c2c1C`, 14.7 (active). Regarding `Cc1ccc(C2CC2C(=O)NN)cc1` (stereo not drawn), the z-score was -0.033. For `O=C(COC(=O)CCC1CCCC1)Nc1ccc(Cl)cc1F` the value was -0.306; for `CC(/C=N/n1c(C2CCCCC2)n[nH]c1=S)=C\c1ccccc1`, 2.13; for `COCCn1c(=S)[nH]c2cc(C(=O)N3CCC(C(N)=O)(N4CCCCC4)CC3)ccc2c1=O`, -0.286. For the compound `O=C(Nc1ccc2nc3ccccc3nc2c1)c1ccccc1`, the z-score came out at -0.114. `COc1ccc(C(=O)CSc2ccc(-c3ccccc3)nn2)cc1` yielded a z-score of -0.139.

On to `CCCCn1c(=N)n(CC(O)COc2cccc(C)c2)c2ccccc21` (stereo not drawn), for which the z-score was 4.52 (active). `O=C(c1ccccc1[N+](=O)[O-])N1CCC(Cc2ccccc2)CC1` registered a z-score of -0.0322. On to `N#Cc1c2n(c3c(=S)nc[nH]c13)CCCCC2`, for which the z-score turned out to be 2.2. Turning to `CC1=CC(C)(C)n2c(O)c(N=NC(N)=S)c3c(C)ccc1c32`, the z-score is 1.1. `Cc1cccc(N/N=C(\C(N)=O)C2=NC(C)(C)Cc3ccccc32)c1` came in with a z-score of -0.302. For `Cc1cc(Nc2ccccc2)n(C(=O)c2ccc(Cl)cc2)n1` the value was 0.82.

`Cc1nc2ccccc2c(=O)n1/N=C/c1ccccc1`: the z-score is -0.0985. `N#C/C(=C(/O)COC(=O)Cc1c[nH]c2ccccc12)c1nc2ccccc2[nH]1` gave a z-score of -0.819. `Cc1ccc(S(=O)(=O)NCCC(=O)NC2CCCC2)cc1` returned a z-score of 0.757. Turning to `CC(=O)Nc1ccc(NC(=O)C(F)(F)F)cc1`, the z-score was 0.364. As to `O=C(CSc1nc(-c2ccco2)cc(C(F)(F)F)n1)NCCc1ccccc1`, the z-score is 0.104. Consider `CCCCC(=O)Nc1ccc(C(=O)NNC(=O)CCCOc2ccc(Cl)cc2Cl)cc1`, for which the z-score worked out at -0.184. Turning to `CC(C)COc1ccc(Cc2cnc(N)nc2N)cc1`, the z-score was 7.02 (active).

Consider `N#C/C(=C\c1ccc(Cl)cc1Cl)c1n[nH]c(Cn2cncn2)n1`, for which the z-score is -1.59. On to `CC1CCN(c2ccccc2NC(=S)NC(=O)c2cccs2)CC1`, for which the z-score was 1.61.

`COc1ccc(-c2nnnn2C)cc1S(=O)(=O)NCCc1ccccc1`: the z-score is 1.29. `Cc1nc2ccccn2c1C(=O)N/N=C/c1ccc2c(c1)OCO2` registered a z-score of 0.65. Turning to `Cc1oc(-c2cccc(Cl)c2)nc1CN1CCC(C(=O)NCC2CCCO2)CC1` (stereo not drawn), the z-score stood at -0.375.

As to `Cc1cc(NC(=O)CSc2nc3ccccc3n2CC(=O)N2CCCCC2)no1`, the z-score was 0.0584. The compound `NC(=O)C1CNc2ccccc2O1` (stereo not drawn) yielded a z-score of 2.79.

On to `O=C(c1cccs1)N1N=C(c2ccccc2)CC1c1ccccc1` (stereo not drawn), for which the z-score was -0.101. `C=CCn1c(SCn2nnc3ccccc3c2=O)nnc1-c1ccc(Br)cc1` had a z-score of 0.482.

For `CC(=O)c1c(C)[nH]c(C(=O)CSc2ncnc3sc(-c4ccccc4)cc23)c1C`, the z-score was 5.38 (active). With `CCOC(=O)N/N=C(C)/C=C/c1ccco1`, the z-score was determined as 0.31.

Regarding `CCc1ccc(NC(=O)COn2nnc3ccc(S(=O)(=O)N(C)C)cc32)cc1`, the z-score was -0.27. For `Cn1c(-c2ccccc2)cccc1=O` the value was 0.333; for `Cc1ccc(-n2nc(CN3CCOCC3)c(-c3ccccc3)c2N)c(C)c1`, -0.0359. `CC1CCN(c2oc(-c3ccccc3F)nc2C#N)CC1` displayed a z-score of 2.57. In turn, `CNC(=S)N1CCN(C(=O)c2ccco2)CC1` gave a z-score of 2.05. Take `Cc1ccc(NC(=O)COc2cccnc2[N+](=O)[O-])cc1S(=O)(=O)N1CCCCC1`: the z-score was 4.45 (active). Consider `Cc1ccc(-n2c(O)c(C=NCc3ccccn3)c3ccccc3c2=O)cc1`, for which the z-score stood at -0.774. In turn, `CN(CCC#N)C(=O)COC(=O)c1ccc(Cl)c(S(N)(=O)=O)c1` yielded a z-score of 0.0421.

For the compound `N#Cc1cccc(Oc2ccc(-c3cnc4ccccc4n3)cc2)c1C#N`, the z-score came out at 0.258. The result for `COc1cc(NC(=O)c2ccccc2)c(OC)cc1NC(=O)CN1CCCCC1` reads -0.781. Take `CCOC(=O)CS(=O)(=O)c1ccc(C(F)(F)F)cn1`: the z-score is -0.0154. For the compound `CCC(=O)N(Cc1cc2ccc(C)cc2n2nnnc12)C1CCCCC1`, the z-score is -0.401.
